Most compounds without a hit are left out; they make up all but 2.5% or so of the library.
NSD2 inh: NSD2 (human) methyltransferase inhibition | NSD2 peptide methylation, AlphaScreen, 120 min | inhibition, % at 12.5 µM | O96028 | 0.54% of 310,000 active | AID 743445; in the data active means inhibition above about 50%
AF4-AF9 inh: MLL-AF4/AF9 protein interaction inhibition. 0.47% of 350,000 active. inhibition, % at 10 µM. AlphaScreen, biotin-AF4 peptide binding to FLAG-AF9. P42568;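 active means every replicate reaching a set inhibition limit, whatever the replicate mean, cut at about 25% in these data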
RAD52 anneal inh: RAD52 (human) annealing inhibition; recombinant RAD52 DNA annealing, FRET fluorescence; 0.46% of 360,000 active; P43351; inhibition, % at 18.7 µM;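 active means every replicate showing at least 50% inhibition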
Target sequence (P43351 whole entry, looked up): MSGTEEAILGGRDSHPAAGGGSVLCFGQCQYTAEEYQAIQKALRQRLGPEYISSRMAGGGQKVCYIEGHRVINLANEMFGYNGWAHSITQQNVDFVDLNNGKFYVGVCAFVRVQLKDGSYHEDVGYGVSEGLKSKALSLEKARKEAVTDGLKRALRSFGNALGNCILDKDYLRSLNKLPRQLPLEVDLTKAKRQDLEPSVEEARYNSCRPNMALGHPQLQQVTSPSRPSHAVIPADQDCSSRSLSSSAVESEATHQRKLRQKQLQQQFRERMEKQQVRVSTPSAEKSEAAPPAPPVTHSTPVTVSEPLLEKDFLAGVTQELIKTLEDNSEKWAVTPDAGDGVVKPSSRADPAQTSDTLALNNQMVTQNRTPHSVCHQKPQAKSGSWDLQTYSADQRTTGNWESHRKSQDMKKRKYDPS
Ecoli rRNA inh: inhibitors of bacterial rRNA selective over humanized ribosomes | GFP signal change (wild-type ribosome), % (concentration not given with the values) | E. coli WT GFP vs humanized-ribosome RFP mutants, fluorescence, 24 h; active compounds read low; DMSO median 0, no signal -100 | 1.6% of 350,000 active;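 active means significant combined selectivity score with lowered wild-type GFP, culture density cut under 30%, mutant RFP and density less affected; inactive means any of these conditions unmet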
Casp6 inh: inhibitors of human caspase-6 | P55212 | purified caspase-6, Z-VEID-R110 cleavage fluorescence | inhibition, % at 12.5 µM | 0.53% of 350,000 active | AID 686996;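 active means mean inhibition across replicates at least about 35%, with every replicate also reaching that limit, limit read from the data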
Target sequence (P55212 24-179 limits assumed): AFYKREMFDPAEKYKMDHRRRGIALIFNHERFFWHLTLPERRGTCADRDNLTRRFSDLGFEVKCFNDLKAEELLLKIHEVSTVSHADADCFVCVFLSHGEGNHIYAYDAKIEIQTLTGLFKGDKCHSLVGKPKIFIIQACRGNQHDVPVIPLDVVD
Target sequence (P55212 194-293 limits assumed): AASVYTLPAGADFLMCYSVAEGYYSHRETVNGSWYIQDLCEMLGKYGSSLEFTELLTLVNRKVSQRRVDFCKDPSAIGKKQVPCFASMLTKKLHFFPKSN
Of the large screens only hits and unclear results are named; the others gave an inactive call; ! = repeats disagree.

O=C1CC[C@@H](CN(Cc2ccccc2)Cc2cn[nH]c2-c2cc3ccccc3o2)N1	Ecoli rRNA inh -24.4
COc1ccc(C[C@@H]2CCc3cnnn3COC[C@H](C)NC2=O)cc1	none (no result: NSD2 inh, AF4-AF9 inh, RAD52 anneal inh, Casp6 inh)
CC(C)NC(=O)N(C)C[C@@H]1Oc2ccc(NS(C)(=O)=O)cc2CC(=O)N(C)C[C@H]1C	none (no result: NSD2 inh, AF4-AF9 inh, RAD52 anneal inh, Casp6 inh)
Cc1noc(C)c1S(=O)(=O)Nc1ccc2c(c1)C(=O)N([C@H](C)CO)C[C@H](C)[C@@H](CN(C)S(=O)(=O)c1ccc(F)cc1)O2	Ecoli rRNA inh -25! (no result: NSD2 inh)
COc1ccc(Cl)cc1NC(=O)CSc1sc2c(O)cc(=O)[nH]c2c1C#N	none (no result: NSD2 inh)
O=C(CSCc1ccccc1)Nc1ccc2c(c1)OCO2	none (no result: AF4-AF9 inh, RAD52 anneal inh, Ecoli rRNA inh, Casp6 inh)
OCCNC(=S)Nc1ccc(Cl)c(Cl)c1	none
COc1ccc2c3c(n(C)c2c1)[C@H](CO)N(C(=O)Nc1ccccc1F)CC31CCN(C(=O)c2ccccc2F)CC1	none (no result: NSD2 inh)
COC(=O)c1ccc(/C=C2\SC(=S)N(CCCC(=O)N3CCOCC3)C2=O)cc1	none
Cc1[nH]c2ccccc2c1C(=O)CSc1nc2ccccc2[nH]1	Ecoli rRNA inh -28
CC(C)(C)CC(C)(C)Nc1c(-c2ccc(O)cc2)nc2cnccn12	Ecoli rRNA inh -25 (no result: AF4-AF9 inh)
CN(C)CCCNC(=O)C[C@@H]1CC[C@H]2[C@@H](COC[C@@H](O)CN2Cc2ccc(Cl)c(Cl)c2)O1	none (no result: NSD2 inh)
Cc1ccc(CNC(=O)COC(=O)Cn2nc(C)c([N+](=O)[O-])c2C)cc1	none
CC=Cc1ccc2n(c1=O)C[C@H]1[C@H](CO)[C@@H](C(=O)Nc3ccc(-c4ccccc4)cc3)N(CC)[C@@H]21 (mixture of isomers)	none (no result: NSD2 inh)
COc1ccccc1CN(C)CC(=O)Nc1ccc(Cl)cc1C(F)(F)F	Ecoli rRNA inh -34
C[C@H]1CN([C@@H](C)CO)S(=O)(=O)c2ccc(C#CCC3CCCC3)cc2O[C@@H]1CN(C)Cc1ccc(C(=O)O)cc1	none (no result: NSD2 inh, Ecoli rRNA inh)
CN(C(=O)c1ccco1)c1nc(-c2ccc(F)cc2)cs1	none
C[C@H]1CN([C@@H](C)CO)C(=O)CCCn2cc(nn2)CO[C@@H]1CN(C)C(=O)Nc1ccc(N2CCN(C)CC2)cc1	RAD52 anneal inh 55! (no result: NSD2 inh)
Cc1nn(-c2ccccc2)c(Cl)c1CN(C(=O)CCl)c1ccc(Cl)cc1	Ecoli rRNA inh -32
C[C@H](CO)N1C[C@H](C)[C@H](CN(C)C(=O)Cc2ccccc2)OCCCC[C@H](C)Oc2ccc(NC(=O)Nc3ccccc3)cc2C1=O	none (no result: NSD2 inh)
CN1C(=O)C(CC(=O)NCCc2ccccc2)N(NC(=O)c2cccc(F)c2)C1=S (centres undefined)	Ecoli rRNA inh -16 (no result: NSD2 inh)
O=C(N/N=C/c1ccc(OCc2ccccc2)cc1)c1ccncc1	none (no result: Ecoli rRNA inh)
Cc1ccc(S(=O)(=O)CCCS(=O)(=O)c2ccc(C)cc2)cc1	none (no result: AF4-AF9 inh, RAD52 anneal inh, Ecoli rRNA inh, Casp6 inh)
CCC1CCc2sc(C(=O)NNC(=O)c3ccncc3)cc2C1 (centres undefined)	Casp6 inh 58.6
Oc1cccc2cnccc12	none
COc1ccc(CN(C)C[C@H]2Oc3ccc(NC(=O)C4CC4)cc3CC(=O)N([C@H](C)CO)C[C@H]2C)cc1	none (no result: NSD2 inh)
Cc1nn(-c2ccccc2)c(Cl)c1/C=C1\SC(=S)N(CCCCCC(=O)O)C1=O	Ecoli rRNA inh -32
CC(=O)Nc1cccc(NC(=O)c2cc([N+](=O)[O-])ccc2N2CCCCC2)c1	Casp6 inh 35.7 (no result: Ecoli rRNA inh)
Nc1nc(Nc2ccccc2)nc(NCc2ccccc2)c1[N+](=O)[O-]	Ecoli rRNA inh -15
C[C@@H]1CN([C@@H](C)CO)C(=O)c2cc(NS(=O)(=O)c3ccc(Cl)cc3)ccc2O[C@@H](C)CCCCO[C@@H]1CN(C)Cc1ccccc1	none (no result: NSD2 inh)
COc1ccc2c3c([nH]c2c1)[C@@H](CO)N(Cc1ccc(F)cc1)CC31CN(C(=O)NC(C)C)C1	none (no result: NSD2 inh, RAD52 anneal inh, Casp6 inh)
CCc1cccc(NC(=O)CCS(=O)(=O)c2ccc(Br)cc2)c1	Casp6 inh 72
CC(C)CC#Cc1ccc([C@@H]2[C@H](CO)N3CCCCN(C(=O)c4ccc5c(c4)OCO5)C[C@@H]23)cc1	RAD52 anneal inh 58 (no result: NSD2 inh)
CCC(CC)C(=O)N(CCc1ccc(OC)cc1)Cc1nc2ccccc2c(=O)[nH]1	Ecoli rRNA inh -51
COc1cc(/C=C(\C(=O)O)c2ccc(S(=O)(=O)N3CCCC3)s2)ccc1OCCC(C)C	Casp6 inh 44.6
COc1cccc(NC(=O)CN(C)C(=O)c2cccc(S(=O)(=O)N3CCN(c4ccccc4)CC3)c2)c1	Ecoli rRNA inh -29
COC(=O)c1cn(C[C@H](Cc2ccccc2)NC(=O)c2ccccc2)nn1	none (no result: NSD2 inh, Ecoli rRNA inh)
COc1ccc(NC(=O)N(C)C[C@@H]2OCCCC[C@H](C)Oc3ccc(NS(=O)(=O)c4ccccc4)cc3C(=O)N([C@H](C)CO)C[C@H]2C)cc1	none (no result: NSD2 inh)
COc1ccc(N2CCN(c3ncnc4scc(-c5ccc(F)cc5)c34)CC2)cc1	Ecoli rRNA inh -24
N#Cc1c(N)nc2c(c1N)CC(=O)N2c1ccccc1-c1ccccc1	none (no result: AF4-AF9 inh, RAD52 anneal inh, Ecoli rRNA inh, Casp6 inh)
Cc1cc(/C=N/NC(=O)COc2cccc3cccnc23)c(C)n1-c1ccc(O)cc1	none (no result: AF4-AF9 inh, RAD52 anneal inh, Ecoli rRNA inh, Casp6 inh)
Cc1coc2cc3oc(=O)c(Cc4ccccc4)c(C)c3cc12	Ecoli rRNA inh -21.6
COc1cccc(C(=O)OCC(=O)NC23CC4CC(CC(C4)C2)C3)c1	none
Cc1ccc(S(=O)(=O)N[C@@H]2C=C[C@@H](CC(=O)NC3CCCCC3)O[C@@H]2CO)cc1	none (no result: NSD2 inh)
Cc1cc(C)cc(-n2c(C)cc(/C=N\NC(=O)COc3cccc4cccnc34)c2C)c1	Ecoli rRNA inh -21
Cc1ccc(C2CC(=O)C=C(NCc3ccccc3)C2)cc1 (centres undefined)	Ecoli rRNA inh -32
COC(=O)c1cc(NC(=O)Nc2cccc(Cl)c2)ccc1Cl	Ecoli rRNA inh -51 (no result: NSD2 inh)
NC(=O)COC(=O)CSc1cccc2cccc(Cl)c12	Ecoli rRNA inh -29.1 (no result: NSD2 inh)
CCCC(=O)Nc1ccc2c(c1)C(=O)N(C)C[C@@H](OC)[C@H](C)CN(CCC(F)(F)F)[C@@H](C)CO2	none (no result: NSD2 inh, AF4-AF9 inh, RAD52 anneal inh, Casp6 inh)
CC(=O)Nc1ccc(C(=O)c2ccccc2)cc1	none (no result: AF4-AF9 inh, RAD52 anneal inh, Ecoli rRNA inh, Casp6 inh)
CCCOC(=O)C[N+](C)(C)CCOC1CC2CCC1(C)C2(C)C (centres undefined)	Ecoli rRNA inh -47.3
COc1ccc(C(=O)NC(=S)NNC(=O)c2ccccc2C)cc1	Ecoli rRNA inh -41
Cc1cccc(NC(=O)CC23CC4CC(C2)CC(n2nnc(C)n2)(C4)C3)c1	Ecoli rRNA inh -23
CN1CCCN(S(=O)(=O)c2ccc(Cl)c(Cl)c2)CC1	none
Cc1noc(C)c1S(=O)(=O)Nc1ccc2c(c1)C(=O)N([C@@H](C)CO)C[C@@H](C)[C@H](CN(C)S(=O)(=O)c1ccc(F)cc1)OCCCC[C@@H](C)O2	none (no result: NSD2 inh)
O=C(Nc1ccc2c(c1)[C@@H]1C[C@H](CC(=O)N3CCc4ccccc4C3)O[C@H](CO)[C@@H]1O2)C1CCC1	none (no result: NSD2 inh)
COc1ccccc1NC(=O)CN1CCN(CC(=O)Nc2ccccc2Cl)CC1	none
O=C(COC(=O)C1CCN(C(=O)c2ccc(Cl)cc2)CC1)Nc1ccccc1F	Ecoli rRNA inh -17.1
COc1ccc(CNC(=O)c2cc(C3CC3)nc3c2cnn3C(C)C)cc1	AF4-AF9 inh 32
c1ccc(Cc2cnc(N3CCN(Cc4cccc(-c5ccsc5)n4)CC3)nc2)cc1	Ecoli rRNA inh -36 (no result: NSD2 inh, AF4-AF9 inh)
CCOC(=O)c1c(-c2ccc(Br)cc2)csc1/N=C/C1C(=O)CC(C)(C)CC1=O	none (no result: AF4-AF9 inh, RAD52 anneal inh, Ecoli rRNA inh, Casp6 inh)
COc1cc(-c2nc3cnccn3c2Nc2ccc(C)cc2)ccc1O	Ecoli rRNA inh -41
COc1cccc(NS(=O)(=O)c2ccc3c(c2)NC(=O)CC(=O)N3)c1	Casp6 inh 99.0
